# According to PubChem BioAssay (Tox21):
# Records with an inconclusive call do not appear. Activity calls are given as the source filed them. Calls come from the whole dose curve; as a rule, active = well fitted curve in the direction sought with a large enough effect in the repeat runs; inconclusive = weak or mixed curves; inactive = no such curve, though single readings can be large; an effect the other way counts as inactive or inconclusive.
# Experiment: qHTS assay to identify small molecule antagonists of the estrogen related receptor (ERR) signaling pathway - cell viability counter screen (AID 1224818);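 note: viability measured after 17.5 h of compound exposure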
# Conditions: ERR reporter cell line viability counter screen; series mostly up to 46.1 µM; viability change, negative = cytotoxic: at the top concentration
# Summary of the method: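 ERR cells, 2,000 per well, compound added after 6 h and incubated 17.5 h at 37 C. Viability read by CellTiter-Fluor fluorescence after a further 30 min at 37 C.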
# % is set by controls: 0 for no effect and ±100 for the full control effect.
row,SMILES,"viability change, negative = cytotoxic"
1,O=c1[nH]c2ccccc2c2ccccc12,-1.89% (inactive)
2,NCCSSCCN,-4.37% (inactive)
3,CC[N+](CC)(CC)CC(=O)Nc1c(C)cccc1C,-4.38% (inactive)
4,C#CCn1c(=O)c2c(ncn2C)n(C)c1=O,13.9% (inactive)
5,COc1ccc(/C=C/C(=O)Nc2ccccc2C(=O)O)cc1OC,-9.76% (inactive)
6,COc1cc(CNC(=O)CCCCCCC(C)C)ccc1O,13.7% (inactive)
7,C[N+](C)(C)CC=O,10.3% (inactive)
8,S=C(Nc1ccccc1)Nc1nccs1,-16.4% (inactive)
9,COc1ccc(C(=O)NCc2cccnc2)cc1C(=O)NCc1cccnc1,7.91% (inactive)
10,NC1(C(=O)O)CCc2cc(C(=O)O)ccc21 (stereo unspecified),5.65% (inactive)
11,CC(N)(C(=O)O)c1ccc(C(=O)O)cc1 (stereo unspecified),-2.72% (inactive)
12,O=C1Cc2c([nH]c3ccc(Br)cc23)-c2ccccc2N1,-6.94% (inactive)
13,O=C(O)C1CN(CCCP(=O)(O)O)CCN1 (stereo unspecified),6.55% (inactive)
14,NC(N)=NCCCCN=C(N)N,5.24% (inactive)
15,NCCS(=O)O,0.282% (inactive)
16,CNc1cc(NS(=O)(=O)c2ccc(N)cc2)nc(NC)n1,14.3% (inactive)
17,COc1cc2c(CCNC(C)=O)c[nH]c2cc1O,5.05% (inactive)
18,NC1CCN(O)C1=O (stereo unspecified),3.71% (inactive)
19,C=CCn1c(=O)c2c(nc(-c3ccc(S(=O)(=O)O)cc3)n2C)n(C)c1=O,11.9% (inactive)

row,SMILES,"viability change, negative = cytotoxic"
1,CC(=O)SCC[N+](C)(C)C,9.28% (inactive)
2,N[C@H](C(=O)O)[C@H](O)C(=O)O,10.8% (inactive)
3,CC(C)(C)NCC(O)COc1cccc2[nH]c(=O)[nH]c12 (stereo unspecified),2.01% (inactive)
4,Nc1ccc(CCNc2ncnc3c2ncn3C2OC(CO)C(O)C2O)cc1 (stereo unspecified),4.37% (inactive)
5,NC(=O)c1ccc2[nH]ccc2c1,7.87% (inactive)
6,CCSC(=N)N,5% (inactive)
7,CCCn1c(=O)c(C)cn2nc(N)nc12,4.38% (inactive)
8,O=C1c2c(O)cc(O)cc2OC(c2ccc(O)c(O)c2)C1O (stereo unspecified),-2.58% (inactive)
9,CO/N=C(\C(=O)N[C@@H]1C(=O)N2C(C(=O)O)=C(CSc3nc(=O)c(O)nn3C)CSC12)c1csc(N)n1 (stereo partly specified),5.66% (inactive)
10,O=C(O)C1CCCNC1 (stereo unspecified),-2.44% (inactive)
11,CN[C@H](CC(C)C)C(=O)N[C@H]1C(=O)N[C@@H](CC(N)=O)C(=O)N[C@H]2C(=O)N[C@H]3C(=O)N[C@H](C(=O)N[C@H](C(=O)O)c4cc(O)cc(O)c4-c4cc3ccc4O)[C@H](O)c3ccc(c(Cl)c3)Oc3cc2cc(c3O[C@@H]2O[C@H](CO)[C@@H](O)[C@H](O)[C@H]2O[C@H]2C[C@](C)(N)[C@H](O)[C@H](C)O2)Oc2ccc(cc2Cl)[C@H]1O,-0.595% (inactive)
12,O=C(O)CCC/C=C\C[C@@H]1[C@@H](/C=C/[C@H](O)C2Cc3ccccc3C2)[C@@H](F)C[C@@H]1O,11.3% (inactive)
13,NC[C@H]1O[C@@H](n2cnc3c(N)ncnc32)[C@H](O)[C@@H]1O,15.6% (inactive)
14,O=S(=O)(c1cccc2c(Cl)cccc12)N1CCCNCC1,-2.83% (inactive)
15,Nc1nc2c(cnn2CCc2ccccc2)c2nc(-c3ccco3)nn12,-10.1% (inactive)
16,CC[C@H]1OC(=O)[C@H](C)[C@@H](O[C@H]2C[C@@](C)(OC)[C@@H](O)[C@H](C)O2)[C@H](C)[C@@H](O[C@@H]2O[C@H](C)C[C@H](NC)[C@H]2O)[C@](C)(O)C[C@@H](C)CN(C)[C@H](C)[C@@H](O)[C@]1(C)O,10.4% (inactive)
17,N#CC(C#N)=C(N)/C(C#N)=C/c1ccc(O)cc1,3.46% (inactive)
18,O=c1[nH]c2cc([N+](=O)[O-])c([N+](=O)[O-])cc2[nH]c1=O,-12.9% (inactive)
19,Brc1cc2c(cc1[C@H]1Nc3ccccc3[C@H]3C=CC[C@H]31)OCO2,-6.99% (inactive)

# Experiment: qHTS assay to identify small molecule antagonists of the estrogen related receptor (ERR) signaling pathway (AID 1224819;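 note: luminescence from an ERR-driven luciferase reporter measured with One-Glo reagent; nearly all actives have a fitted effect of over 50% in size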)
# Conditions: ERR reporter cell line, luciferase inhibition; series mostly up to 46.1 µM; activity change, negative = inhibition: at the top concentration
# Summary of the method: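 ERR reporter cell line (NTP) plated at 2,000 cells/well, settled 6 h at 37C/5% CO2, then exposed to LOPAC compounds for 18 h at 37C. One-Glo luciferase luminescence read after 30 min at room temperature.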
row,SMILES,"activity change, negative = inhibition"
1,O=c1[nH]c2ccccc2c2ccccc12,27.8% (inactive)
2,NCCSSCCN,10.1% (inactive)
3,CC[N+](CC)(CC)CC(=O)Nc1c(C)cccc1C,10.6% (inactive)
4,C#CCn1c(=O)c2c(ncn2C)n(C)c1=O,14% (inactive)
5,COc1ccc(/C=C/C(=O)Nc2ccccc2C(=O)O)cc1OC,-70.7% (inactive)
6,COc1cc(CNC(=O)CCCCCCC(C)C)ccc1O,20.3% (inactive)
7,C[N+](C)(C)CC=O,7.03% (inactive)
8,S=C(Nc1ccccc1)Nc1nccs1,3.19% (inactive)
9,COc1ccc(C(=O)NCc2cccnc2)cc1C(=O)NCc1cccnc1,-23.5% (inactive)
10,NC1(C(=O)O)CCc2cc(C(=O)O)ccc21 (stereo unspecified),7.68% (inactive)
11,CC(N)(C(=O)O)c1ccc(C(=O)O)cc1 (stereo unspecified),5.36% (inactive)
12,O=C1Cc2c([nH]c3ccc(Br)cc23)-c2ccccc2N1,112% (inactive)
13,O=C(O)C1CN(CCCP(=O)(O)O)CCN1 (stereo unspecified),-4.3% (inactive)
14,NC(N)=NCCCCN=C(N)N,1.29% (inactive)
15,NCCS(=O)O,2.18% (inactive)
16,CNc1cc(NS(=O)(=O)c2ccc(N)cc2)nc(NC)n1,-5.71% (inactive)
17,COc1cc2c(CCNC(C)=O)c[nH]c2cc1O,21.1% (inactive)
18,NC1CCN(O)C1=O (stereo unspecified),12.2% (inactive)
19,C=CCn1c(=O)c2c(nc(-c3ccc(S(=O)(=O)O)cc3)n2C)n(C)c1=O,-7.63% (inactive)

row,SMILES,"activity change, negative = inhibition"
1,CC(=O)SCC[N+](C)(C)C,2.89% (inactive)
2,N[C@H](C(=O)O)[C@H](O)C(=O)O,1.72% (inactive)
3,CC(C)(C)NCC(O)COc1cccc2[nH]c(=O)[nH]c12 (stereo unspecified),17.6% (inactive)
4,Nc1ccc(CCNc2ncnc3c2ncn3C2OC(CO)C(O)C2O)cc1 (stereo unspecified),16.2% (inactive)
5,NC(=O)c1ccc2[nH]ccc2c1,3.93% (inactive)
6,CCSC(=N)N,0.445% (inactive)
7,CCCn1c(=O)c(C)cn2nc(N)nc12,9.72% (inactive)
8,O=C1c2c(O)cc(O)cc2OC(c2ccc(O)c(O)c2)C1O (stereo unspecified),-10.2% (inactive)
9,CO/N=C(\C(=O)N[C@@H]1C(=O)N2C(C(=O)O)=C(CSc3nc(=O)c(O)nn3C)CSC12)c1csc(N)n1 (stereo partly specified),9.67% (inactive)
10,O=C(O)C1CCCNC1 (stereo unspecified),11% (inactive)
11,CN[C@H](CC(C)C)C(=O)N[C@H]1C(=O)N[C@@H](CC(N)=O)C(=O)N[C@H]2C(=O)N[C@H]3C(=O)N[C@H](C(=O)N[C@H](C(=O)O)c4cc(O)cc(O)c4-c4cc3ccc4O)[C@H](O)c3ccc(c(Cl)c3)Oc3cc2cc(c3O[C@@H]2O[C@H](CO)[C@@H](O)[C@H](O)[C@H]2O[C@H]2C[C@](C)(N)[C@H](O)[C@H](C)O2)Oc2ccc(cc2Cl)[C@H]1O,4.96% (inactive)
12,O=C(O)CCC/C=C\C[C@@H]1[C@@H](/C=C/[C@H](O)C2Cc3ccccc3C2)[C@@H](F)C[C@@H]1O,1.2% (inactive)
13,NC[C@H]1O[C@@H](n2cnc3c(N)ncnc32)[C@H](O)[C@@H]1O,-3.03% (inactive)
14,O=S(=O)(c1cccc2c(Cl)cccc12)N1CCCNCC1,17.7% (inactive)
15,Nc1nc2c(cnn2CCc2ccccc2)c2nc(-c3ccco3)nn12,-4.19% (inactive)
16,CC[C@H]1OC(=O)[C@H](C)[C@@H](O[C@H]2C[C@@](C)(OC)[C@@H](O)[C@H](C)O2)[C@H](C)[C@@H](O[C@@H]2O[C@H](C)C[C@H](NC)[C@H]2O)[C@](C)(O)C[C@@H](C)CN(C)[C@H](C)[C@@H](O)[C@]1(C)O,12.3% (inactive)
17,N#CC(C#N)=C(N)/C(C#N)=C/c1ccc(O)cc1,8.11% (inactive)
18,O=c1[nH]c2cc([N+](=O)[O-])c([N+](=O)[O-])cc2[nH]c1=O,5.28% (inactive)
19,Brc1cc2c(cc1[C@H]1Nc3ccccc3[C@H]3C=CC[C@H]31)OCO2,-13.6% (inactive)
